According to PubChem BioAssay (Tox21):
Results filed as inconclusive are left out. A call without a number means that no potency is given here. Activity calls are given as the source filed them. Calls follow the shape of the dose curve; as a rule, active = well fitted inhibition curve with a large enough effect in the repeat runs; inconclusive = weak or mixed curves, or effect the other way; inactive = no such curve, though single readings can be large or run the other way.

What follows are molecules tested against Nuclear receptor ROR-gamma (Homo sapiens) (UniProt P51449) (assay: qHTS assay to identify small molecule antagonists of the retinoid-related orphan receptor gamma (ROR-gamma) signaling pathway (AID 1159521; also: nearly all actives have a fitted effect of over 50% in size)). Settings: Tet-on RORgamma CHO cells, RORE-luciferase, 16 h; series mostly up to 92.4 µM.
Text: U.S. Tox21 Program National Center for Advancing Translational Sciences [NCATS] NIH Chemical Genomics Center [NCGC] U.S. Environmental Protection Agency [EPA] National Institutes of Environmental Health Sciences [NIEHS] National Toxicology Program [NTP] U.S. Food and Drug Administration [FDA] Tox21 Assay Overview: Nuclear steroid hormone receptors are involved in many biological processes including inflammatory responses, cell proliferation, and apoptosis. Environmental factors or compounds disrupting these nuclear receptor pathways and gene expression may promote susceptibility to immunotoxicants and autoimmune diseases. One important group of these expression factors are the retinoid-related orphan receptors. To assess compounds that may interfere with the retinoid-related orphan receptor gamma (ROR-gamma) transcription factor, a cell-based luciferase assay was used. The CHO cell-based assay utilizes a TET-inducible ROR expression factor and ROR response element-LUC reporter gene. Reporter gene activity was induced using Doxycycline Hyclate and measured after 16 hr incubation. Tet-on ROR gamma CHO cells were used to screen against the Tox21 10K compound library for ROR gamma antagonists by quantification of decreased reporter gene activity in terms of decreased luminescence.
Tox21 Assay Protocol Summary: Tet-on ROR gamma CHO cells were dispensed at 1,000 cells in 4 uL of culture medium per well into white wall/solid bottom 1536-well plates using a Multidrop Combi (Thermo Scientific, Waltham, MA) dispenser. Following incubation at 37 C and 5% CO2 for 4 hr, 23 nL of compounds dissolved in DMSO, positive controls or DMSO only were transferred by a Pintool station (Kalypsys, San Diego, CA) and after 2 hr incubation at 37 C, one ul of 1 uM (final concentration) of Doxycycline Hyclate was added to all the wells by using a Flying Reagent Dispenser (FRD) (Aurora Discovery, San Diego, CA). After 16 hr incubation at 37 C and 5% CO2, 5 uL of ONE-Glo reagent (Promega Corporation, Madison, WI) was added to each assay plate using FRD. After 30 min incubation at room temperature, luminescence was quantified on a ViewLux plate reader (Perkin Elmer, Waltham, MA).
Potency is read from the fitted curve at half-maximal effect.

| SMILES | Potency |
| --- | --- |
| CCCCCCCCN | inactive |
| O=C(Cn1ccnc1[N+](=O)[O-])NCCO | inactive |
| NC1[C@H]2CN(c3nc4c(cc3F)c(=O)c(C(=O)O)cn4-c3ccc(F)cc3F)C[C@@H]12 (stereo not given in full) | inactive |
| CC1(C)S[C@@H]2[C@H](NC(=O)C(c3ccccc3)S(=O)(=O)O)C(=O)N2[C@H]1C(=O)O (stereo not given in full) | inactive |
| O=C(O)C[C@H](NC(=O)OCc1ccccc1)C(=O)O | inactive |
| CCOC(=O)c1ccc(O)c(O)c1 | inactive |
| CCC(OCCCOC)OC(C)=O (stereo not given) | inactive |
| Cc1ccc(C(C)(C)O)cc1 | inactive |
| CCCCCCNC(=O)n1cc(F)c(=O)[nH]c1=O | inactive |
| CC(C)=CCC/C(C)=C/CC/C(C)=C/C(=O)OCC(=O)[C@@]1(O)CC[C@H]2[C@@H]3CCC4=CC(=O)C=C[C@]4(C)[C@H]3[C@@H](O)C[C@@]21C | 6.68 µM (active) |
| COC(=O)c1nc(Cl)c(Cl)nc1N | 3.76 µM (active) |
| O=C(CCCN1CC=C(n2c(=O)[nH]c3ccccc32)CC1)c1ccc(F)cc1 | inactive |
| COC(=O)CS | inactive |
| C/C=C(/C(=C/C)c1ccc(O)cc1)c1ccc(O)cc1 | inactive |
| CC(=O)OCCN(CCOC(C)=O)c1ccc(N=Nc2ccc([N+](=O)[O-])cc2C#N)cc1 | inactive |
| COc1ncnc(NS(=O)(=O)c2ccc(N)cc2)c1OC | inactive |
| CN1C(=O)c2ccccc2C1=O | inactive |
| C=CCc1ccccc1OCC(O)CNC(C)C (stereo not given) | inactive |
| O=C(O)CCC(=O)C(=O)O | inactive |
| O=C(/C=C/c1ccccc1)OCCc1ccccc1 | inactive |

| SMILES | Potency |
| --- | --- |
| CC(C)(C)C(=O)C(=O)O | inactive |
| CC1CC(OC(=O)C(O)c2ccccc2)CC(C)(C)N1C (stereo not given) | inactive |
| CC(C)C[C@H](NC(=O)[C@H](CCc1ccccc1)NC(=O)CN1CCOCC1)C(=O)N[C@@H](Cc1ccccc1)C(=O)N[C@@H](CC(C)C)C(=O)[C@@]1(C)CO1 | 1.19 µM (active) |
| CCCCCCCCOc1ccc(C(=O)O)cc1 | inactive |
| COc1ccccc1NC(=O)c1cc2ccccc2cc1O | 30.6 µM (active) |
| CCOC(=O)/C=C/C(=O)OCC | inactive |
| CCOC(=O)[C@H](CCc1ccccc1)N[C@@H](C)C(=O)N(CC(=O)O)C1Cc2ccccc2C1 | inactive |
| CCCCCCCC/C=C\CCCCCCCCO | inactive |
| O=c1cc(-c2ccccc2)oc2ccc3ccccc3c12 | inactive |
| O=[N+]([O-])c1cc(C2CCCCC2)c(O)c([N+](=O)[O-])c1 | 4.31 µM (active) |
| Cc1ccccc1N=C(N)Nc1ccccc1C | inactive |
| O=C1NC(=O)c2cc([N+](=O)[O-])ccc21 | inactive |
| CC(=O)NC1(c2cccc(F)c2)CCN(CC[C@@]2(c3ccc(Cl)c(Cl)c3)CN(c3ccccc3)C(=O)CO2)CC1 | 38.7 µM (active) |
| CCCC(=O)C(=O)O | inactive |
| c1ccc2c(c1)CCc1ccccc1N2 | inactive |
| Nc1cccc2c1CN(C1CCC(=O)NC1=O)C2=O (stereo not given) | inactive |
| CC1(C)[C@@H](OC(=O)CCC(=O)O)CC[C@]2(C)[C@H]3C(=O)C=C4[C@@H]5C[C@@](C)(C(=O)O)CC[C@]5(C)CC[C@@]4(C)[C@]3(C)CC[C@@H]12 | inactive |
| N#CCc1ccc(Cl)cc1Cl | inactive |
| CCCCOc1ccc(OCCCN2CCOCC2)cc1 | inactive |
| O=C1CCCCCCCCCCOCCCCO1 | inactive |
